KKLEB tox = reduces viability of KKLEB cystic fibrosis airway cells; activity change (cytotoxicity), % at 5 µM; KKLEB CF airway cells viability, ATPlite luminescence, overnight; active compounds read low; cells stimulated with P. aeruginosa culture filtrate; actives 0.36% (n = 360,000);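 active = corrected activity change at or below -50% at 5 µM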
TWEAK Fn14 block = TWEAK-Fn14 signaling inhibition | TWEAK-stimulated Fn14 reporter cells, luciferase luminescence, 8 h | inhibition, % at 10 µM | actives 2% (n = 360,000) | AID 1159606; in the data active = inhibition above about 50%
hiPSC survival = increases survival of single human iPS cells. hiPSC single-cell survival, ATPlite luminescence; 100% = ROCK inhibitor wells, 0% = DMSO. survival enhancement, % at 20 µM. AID 602274. actives 0.044% (n = 360,000); in the data active = survival enhancement above about 18%;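 note: cells exposed to compounds for 16 hours before the ATP read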
LGR2 antag = inhibitors of bursicon-induced Drosophila LGR2 receptor cAMP signaling; HEK293 LGR2, CRE-luciferase, bursicon-stimulated, 4 h; inhibition, % at 9.99 µM; actives 0.35% (n = 380,000);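 active = drop in luminescence signal, shown as inhibition above about 50% in the replicate tests, limit read from the data, passing the limit was not always enough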;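 note: agonist challenge used bursicon conditioned medium at about half maximal strength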
HIF-2a inh = blocks HIF-2a reporter activity | actives 0.72% (n = 360,000) | AID 624352 | inhibition, % at 18.8 µM | 786-0 RCC cells HIF-2a reporter, luciferase luminescence, overnight;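 active = inhibition of the luminescence signal of 40% or more relative to plate controls, in a single-dose primary screen at 18.75 µM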
CF NFkB inh = cystic fibrosis NF-kB activation inhibition. KKLEB NF-kB-GFP reporter, PAF-induced, GFP fluorescence overnight. inhibition, % at 5 µM. actives 0.86% (n = 360,000). AID 588850;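 active = at least 50% inhibition at 5 µM, scaled per plate between neutral and stimulator controls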;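 note: PAF is a Pseudomonas aeruginosa culture filtrate used as stimulus; plate controls were PAF-stimulated DMSO wells for no effect and unstimulated DMSO wells for full effect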
Mdm2 MdmX conf = Mdm2/MdmX (human) interaction inhibition, confirmed | AID 504601 | actives 99% (n = 740) | inhibition, % at 8 µM | SaOS-2 split-luciferase Mdm2/MdmX complementation, luminescence | shares compounds with HIF-2a inh;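 active = mean inhibition of the luminescence signal across two replicates at or above 26 percent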
HIF-2a conf = HIF-2a inhibition, single concentration confirmation; shares compounds with HIF-2a inh; 786-0 RCC cells, HIF-2a luciferase reporter luminescence, overnight; inhibition, % at 18.8 µM; actives 56% (n = 1,800); AID 651580;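 active = mean inhibition across four replicates of at least 40 percent at the single tested concentration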
HIF-1a counter = inhibits HIF-1a reporter, a counter-screen for HIF-2a inhibitors; shares compounds with HIF-2a inh; MiaPaCa-2 HIF-1a luciferase reporter, desferoxamine, overnight; inhibition, % at 18.8 µM; actives 72% (n = 1,800);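 active = mean inhibition of the reporter signal across four replicates at the single tested dose of 50% or more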
The depositor's hits bear a star. Most compounds without a hit are left out; they make up all but 2.3% or so of the library.

Screening O=C(Nc1ccc(N2CCN(C(=O)c3ccc(Cl)cc3)CC2)cc1)c1ccc([N+](=O)[O-])o1 returned KKLEB tox -78*, TWEAK Fn14 block 33, hiPSC survival -3, LGR2 antag 46, HIF-2a inh 97*, CF NFkB inh 96*, HIF-2a conf 87* and HIF-1a counter 107*.
COCC(=O)Nc1ccc2c(c1)OC[C@@H](C)N(C(=O)c1ccncc1)C[C@@H](C)[C@H](OC)CN(C)C2=O was read as LGR2 antag -5.
Screening S=c1[nH]nc(-c2ccccc2)n1/N=C/c1ccc(-c2ccccc2Cl)o1 returned KKLEB tox 19, TWEAK Fn14 block -69, hiPSC survival 0, LGR2 antag 8, HIF-2a inh 0, CF NFkB inh 7 and Mdm2 MdmX conf 100*.
Screening Cc1ccc(-c2nc(NC(=O)c3nn(C)cc3[N+](=O)[O-])sc2C)cc1C returned KKLEB tox -38, TWEAK Fn14 block 28, hiPSC survival 0, LGR2 antag 38, HIF-2a inh 66*, CF NFkB inh 23, Mdm2 MdmX conf 100*, HIF-2a conf 1 and HIF-1a counter 105*.
`CCOC(=O)c1c(NC(C)=O)sc2c(OCC(O)CNC(C)(C)C)c(Br)ccc12` (stereo not drawn) gave KKLEB tox -23, TWEAK Fn14 block -136, hiPSC survival -6, LGR2 antag 10, HIF-2a inh 20, CF NFkB inh -28 and Mdm2 MdmX conf 103*.
Screening O=C(C[C@H]1CC[C@@H](NC(=O)C2CCOCC2)[C@H](CO)O1)Nc1ccccc1 returned LGR2 antag -2.
Screening CCS(=O)(=O)N1CCC(C(=O)Oc2ccc(Cl)cc2)CC1 returned KKLEB tox 0, TWEAK Fn14 block -2, hiPSC survival 4, LGR2 antag 0, HIF-2a inh 20 and CF NFkB inh -7.
C[C@H](CO)N1C[C@H](C)[C@@H](CN(C)CC2CC2)Oc2ccc(NS(=O)(=O)c3cccs3)cc2CC1=O was read as LGR2 antag 0.
N#CC1=C(N)Oc2n[nH]c(-c3cccs3)c2C1C1CCCCC1 (stereo not drawn) was read as KKLEB tox -4, TWEAK Fn14 block -7, hiPSC survival 2, HIF-2a inh 40*, CF NFkB inh 18, HIF-2a conf 22 and HIF-1a counter 4.
Screening CCCCC(CC)CO (stereo not drawn) returned KKLEB tox 8, TWEAK Fn14 block 3, hiPSC survival -1, HIF-2a inh 8 and CF NFkB inh 18.
`Cc1cc(S(=O)(=O)c2ccc([N+](=O)[O-])cn2)ccc1Br` gave KKLEB tox -73*, TWEAK Fn14 block 60*, hiPSC survival 1, LGR2 antag inconclusive, HIF-2a inh 93*, CF NFkB inh 91*, HIF-2a conf 22 and HIF-1a counter 89*.
Screening O=C(O)COc1ccc2occ(C(=O)c3ccccc3)c2c1 returned KKLEB tox 0, TWEAK Fn14 block -6, hiPSC survival -3, HIF-2a inh 7 and CF NFkB inh 6.
For CCOC(=O)Cn1cc(/C=C/[N+](=O)[O-])c2ccccc21 the results were KKLEB tox -2, TWEAK Fn14 block 11, hiPSC survival 2, LGR2 antag 15, HIF-2a inh 77*, CF NFkB inh -5, HIF-2a conf 60* and HIF-1a counter 22.
`O=C(Nc1ccc2c(c1)[C@@H]1C[C@H](CC(=O)N3CCc4ccccc4C3)O[C@H](CO)[C@@H]1O2)C1CCC1` gave LGR2 antag -10.
`C[C@H](NC(=O)[C@H]1[C@H](CO)[C@H]2Cn3c(cccc3=O)[C@H]2N1S(C)(=O)=O)c1ccccc1` gave LGR2 antag -21.
`O=C(O)CCSc1nnc(-c2ccc3c(c2)OCO3)o1` gave KKLEB tox -4, TWEAK Fn14 block 82*, hiPSC survival 4, HIF-2a inh 92*, CF NFkB inh 8, HIF-2a conf 96* and HIF-1a counter 80*.
CC(C)CC(N)c1csc(NC(=O)c2cc(C(C)(C)C)nn2Cc2ccccc2)n1 (stereo not drawn) was read as KKLEB tox -21, TWEAK Fn14 block -75, hiPSC survival -4, LGR2 antag 23, HIF-2a inh 92*, CF NFkB inh 1, HIF-2a conf 8 and HIF-1a counter 107*.
For C[C@H](CO)N1C[C@H](C)[C@@H](CN(C)Cc2ccncc2)Oc2ncc(C#CCN(C)C)cc2C1=O the results were LGR2 antag -16.
Screening C[C@@H]1CN([C@H](C)CO)C(=O)Cc2cc(NC(=O)CCC(F)(F)F)ccc2O[C@H]1CN(C)C(=O)Nc1cccc2ccccc12 returned LGR2 antag 0.
`O=S(=O)(CCSc1nc2ccccc2s1)c1nc2ccccc2s1` gave KKLEB tox -43, TWEAK Fn14 block 83*, hiPSC survival -5, HIF-2a inh 57*, CF NFkB inh 73*, Mdm2 MdmX conf 103*, HIF-2a conf 25 and HIF-1a counter 69*.
For Cc1nc2cc(-c3ccccc3)sc2c(=O)n1N the results were KKLEB tox -6, TWEAK Fn14 block 95*, hiPSC survival -1, LGR2 antag 98*, HIF-2a inh 75*, CF NFkB inh -12, HIF-2a conf 88* and HIF-1a counter 77*.
Screening COc1cc(/C=C/C(=O)c2ccc3c(c2)OCCO3)cc(Br)c1OCC(=O)N(C)C returned KKLEB tox 0, TWEAK Fn14 block 83*, hiPSC survival 1, LGR2 antag 60*, HIF-2a inh 93*, CF NFkB inh 4, Mdm2 MdmX conf 101*, HIF-2a conf 91* and HIF-1a counter 102*.
For N#CC1c2ccccc2C=CN1C(=O)N(c1ccccc1)c1ccccc1 (stereo not drawn) the results were KKLEB tox 6, TWEAK Fn14 block 94*, hiPSC survival 1, HIF-2a inh 77*, CF NFkB inh 45, HIF-2a conf 6 and HIF-1a counter 108*.
Screening O=C(CCN1C(=O)/C(=C/c2ccccc2Cl)SC1=S)NNC(=O)c1cccnc1 returned KKLEB tox -10, TWEAK Fn14 block -1, hiPSC survival 2, LGR2 antag -7, HIF-2a inh -10 and CF NFkB inh 7.
`Cc1noc(C)c1S(=O)(=O)N(C)C[C@@H]1OCCCC[C@H](C)Oc2ccc(NS(=O)(=O)c3cccs3)cc2C(=O)N([C@H](C)CO)C[C@@H]1C` gave LGR2 antag -5.

High-throughput results as filed in PubChem.
